Drawing on PubChem BioAssay (NCATS), this text covers Potency and max response for 40 molecules.

Results filed as inconclusive are left out. Values without a mark were called inactive. The source made the active and inactive calls. Calls follow the shape of the dose curve; as a rule, active = well fitted inhibition curve with a large enough effect; inconclusive = small, poorly fitted or top-dose-only effect; inactive = flat fitted curve, though single readings scatter.
% is scaled to controls: 0 for no effect and ±100 for the full control effect; potency is read from the fitted curve at half-maximal effect.

The assay relates to CRL-7250. As to the kind of experiment: Cytotoxic Profiling of Annotated Libraries Using Quantitative High-Throughput Screening (AID 1296008). Also: nearly all actives have a fitted effect of over 60% in size. Particulars: Five cell lines viability, CellTiter-Glo ATP luminescence, 48-72 h; max response: active compounds read low. Summed up:
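Cytotoxicity was measured as CellTiter-Glo ATP luminescence, read after 10 min at room temperature. Compound treatment of the cells lasted 48 or 72 hr at 37 degrees Celsius in a qHTS format.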
On the technique in general: Cellular ATP, detected with luciferase, serves as a proxy for viable cell number.
Consider `C=C1C(=O)O[C@@H]2C3C(=C(C)[C@@H](O)[C@@H](OC(=O)/C(=C/C)COC(C)=O)[C@@H]12)C(=O)[C@H]1O[C@@]31C` (stereo not given in full), for which the Potency was 6.32 µM (active).
In the case of `Cc1ccc(C(=O)Nc2ccc(CN3CCN(C)CC3)c(C(F)(F)F)c2)cc1C#Cc1cnc2[nH]ncc2c1`, the Potency was 0.058 µM (active).
`CCOC(=O)[C@@]1(CCCCCCOc2ccc(Cl)cc2)CO1`: the max response is -16.7%.
On to `CC(/C=C/C(=O)NO)=C\[C@@H](C)C(=O)c1ccc(N(C)C)cc1`, for which the Potency is 2.91 µM (active).
As to `C#CCCCn1cc(-c2cccc3c2N[C@H](C)CC(=O)N3)cn1`, the max response is -3.86%.
As for `C=CC(=O)Nc1ccc2ncnc(Nc3cccc(Br)c3)c2c1`, the Potency was 5.8 µM (active).
The same measure, in the same setting: in the case of `CCCC1(CCC)CCC2(CCN(CCCN(CC)CC)C2)CC1` it was 4.11 µM (active).
On to `N#Cc1ccc(Nc2nc(-c3ccc(O)cc3O)cs2)cc1C(F)(F)F`, for which the Potency is 5.8 µM (active).
For `CCc1cc(C(N)=O)ccc1-n1nc(C(C)C)c2c(-n3cnc(-c4cnn(C)c4)c3)ccnc21`, the Potency is 4.11 µM (active).
Turning to `Nc1nc(O)c(C2=C3C(=Nc4ccccc43)C(=O)NCC2)[nH]1`, the max response is -2.87%.
In the case of `C=CC(=O)Nc1cccc(Nc2nc(Nc3ccc(NC4CN(CCF)C4)cc3OC)ncc2C(F)(F)F)c1`, the Potency is 7.31 µM (active).
Consider `FC(F)(F)c1ccc(/C=C/c2nc(COc3ccc(CCCCn4ccnn4)cc3)co2)cc1`, for which the Potency is 0.0651 µM (active).
In the case of `COc1cc(O)cc(OC2OC(CO)C(O)C(O)C2O)c1` (stereo not given), the max response is -0.834%.
Still for that read-out and setting: the figure for `CN[C@@H]1[C@H](O[C@H]2[C@H](O[C@@H]3[C@@H](O)[C@H](O)[C@@H](N=C(N)N)[C@H](O)[C@H]3N=C(N)N)O[C@@H](C)[C@]2(O)CO)O[C@@H](CO)[C@H](O)[C@H]1O` is 1.43%.
`CC(C)NCCCn1c(Sc2cc3c(cc2I)OCO3)nc2c(N)ncnc21`: the Potency is 0.411 µM (active).
On to `O=c1cc(NCCCN[C@@H]2CCOc3c(Br)cc(Br)cc32)[nH]c2ccsc12`, for which the max response was 1.96%.
For the molecule `COC1=CC(=O)C[C@@H](C)[C@@]12Oc1c(Cl)c(OC)cc(OC)c1C2=O`, the max response was -44.3%.
Turning to `COC(C)(C)CCn1nc(Nc2c(C)cccc2C)c2cnc(Nc3ccc(OCCN4CCCC4)c(F)c3)nc21`, the Potency was 1.16 µM (active).
Regarding `CCNC(=O)c1noc(-c2cc(Cl)c(O)cc2O)c1-c1ccc(OC)cc1`, the Potency was 0.461 µM (active).
Turning to `COc1ccc(N(C(=O)Nc2c(C)cccc2C)c2cc(Nc3ccc(N4CCN(C)CC4)cc3)ncn2)c(OC)c1`, the Potency is 2.91 µM (active).
As for `COc1cc(O)c2c(c1)C1OC1C[C@H](O)[C@H](O)C(=O)/C=C\C[C@H](C)OC2=O` (stereo not given in full), the Potency was 20.6 µM (active).
On the same count and under the same terms, the figure for `C=C1CC[C@@H]2[C@](C)(CO)[C@H](O)CC[C@@]2(C)[C@@H]1C/C=C1/C(=O)OCC1O` (stereo not given in full) is 18.4 µM (active).
In the case of `O=C(Nc1ccc(Cl)cc1)C1CCCN(C(=O)c2cccc(-c3ccco3)c2)C1` (stereo not given), the Potency was 13 µM (active).
Take `C=C(C)Cn1c(SCC(=O)c2cccs2)nc2sc3c(c2c1=O)CCCC3`: the max response was -0.048%.
Take `CC#CC(=O)Nc1ccc2ncnc(Nc3cccc(Br)c3)c2c1`: the Potency is 6.51 µM (active).
Consider `Cc1cc(-c2nc(-c3ccc(OC(F)(F)F)cc3)no2)nn1Cc1ccnc(N2CCN(C3CC3)CC2)c1`, for which the Potency was 0.0259 µM (active).
On the same count and under the same terms, in the case of `CC(C)S(=O)(=O)NC[C@H](C)c1ccc(-c2ccc(CCNS(C)(=O)=O)cc2)cc1` it was 4.61 µM (active); in that of `O=C(Cc1cccc(OC(F)(F)F)c1)Nc1ccc(CCCCc2nnc(NC(=O)Cc3ccccn3)s2)nn1`, 0.0166 µM (active).
`C=C(C)C(=O)OC1CC2(C)OC(=CC2=O)C(=C)CC2OC(=O)C(=C)C12` (stereo not given): the Potency was 3.21 µM (active).
Consider `Cc1nnc(C[C@@H]2C=C(c3ccc(Cl)cc3)c3ccccc3-n3c(C)nnc32)o1`, for which the Potency was 0.651 µM (active).
Same read-out and setting: the figure for `COC(=O)Nc1cc(Nc2cc(NC3CC3)c3ncc(C#N)n3n2)c(Cl)c(N2CCN(C)CC2)c1` is 9.33 µM (active).
`CC1(C(=O)Nc2ccc(F)nc2)CCCN1c1nc(Nc2cc(C3CC3)[nH]n2)c2cccn2n1` (stereo not given): the Potency is 8.2 µM (active).
For the molecule `C=C[C@@]12COC(=O)C(=C)[C@@H]1[C@@H](O)[C@H](C(=C)C(=O)OC)[C@@H](O)C2`, the max response was -65.9%.
With `Cc1csc2c(N[C@@H](C)CN3CCN(S(=O)(=O)c4ccc(Cl)c(Cl)c4)CC3)ncnc12`, the Potency is 0.259 µM (active).
For the molecule `CN1CCC(NC(=O)c2cc(-c3c(O)cc(O)cc3Oc3ccc([N+](=O)[O-])cc3)on2)CC1`, the Potency was 0.366 µM (active).
For `CC1CC(=O)C2=C(C1)C1OC1C1(O)C2C(=O)c2cccc(O)c2C1O` (stereo not given), the max response was -42.8%.
On to `N#Cc1ccnc(Nc2cc(C3CCN(C4COC4)CC3)cc(N3CCC(F)(F)C3)n2)c1`, for which the Potency was 11.7 µM (active).
Consider `CC(C)c1ccccc1OC(=O)NCCc1ccc2ccccc2c1`, for which the max response was -4.95%.
As to `COc1ccc(-c2cc3onc(-c4ccncc4)c3c(=O)n2C)cc1`, the Potency is 0.651 µM (active).
Still for that read-out and setting: the figure for `CC[C@@H](C)Nc1cc(C(=O)NC2CC3CCC(C2)N3c2ccc(C(=O)C3CC3)cn2)c(C)cc1C(N)=O` (stereo not given in full) is 0.259 µM (active).
